Activity calls are given as the source filed them. Where a call stands in place of a potency, no number is given. Calls follow the shape of the full dose curve.

In the assay the target is Muscarinic acetylcholine receptor M1 (Homo sapiens) (UniProt P11229). Nature of the assay: Cholinergic receptor muscarinic 1 (CHRM1) small molecule agonists, cell-based qHTS assay (AID 1963589). Also: nearly all actives have a fitted effect of over 35% in size. Conditions: CHRM1-CHO cells, agonist mode, calcium flux fluorescence; series mostly up to 76.8 µM. The source says: National Center for Advancing Translational Sciences [NCATS]
Sequence of Muscarinic acetylcholine receptor M1 (Homo sapiens) (P11229 whole entry, looked up): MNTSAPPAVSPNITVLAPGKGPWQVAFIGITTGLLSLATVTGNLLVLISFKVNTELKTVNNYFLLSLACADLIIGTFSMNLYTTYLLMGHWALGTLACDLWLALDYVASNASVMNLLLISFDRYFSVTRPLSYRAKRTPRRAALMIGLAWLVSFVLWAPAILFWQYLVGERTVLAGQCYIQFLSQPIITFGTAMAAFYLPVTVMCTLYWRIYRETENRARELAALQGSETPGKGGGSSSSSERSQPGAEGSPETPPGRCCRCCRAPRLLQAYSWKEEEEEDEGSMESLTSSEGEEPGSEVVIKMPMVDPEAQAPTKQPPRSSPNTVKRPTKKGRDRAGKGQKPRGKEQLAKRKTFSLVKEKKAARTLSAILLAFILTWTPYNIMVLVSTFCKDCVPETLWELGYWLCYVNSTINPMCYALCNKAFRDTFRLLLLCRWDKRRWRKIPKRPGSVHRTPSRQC
Division of Preclinical Innovation [DPI]
U.S. Environmental Protection Agency [EPA]
National Institutes of Environmental Health Sciences [NIEHS]
National Toxicology Program [NTP]
U.S. Food and Drug Administration [FDA]
The CHRM1 is a muscarinic receptor. This receptor plays a crucial role in learning and memory processes and has long been identified as a promising therapeutic target for the improvement of cognitive decline in Alzheimer's disease (AD). The CHRM1-CHO cell line stably expressing human muscarinic acetylcholine receptor M1 (CHRM1) can be used for screening agonists and antagonists of interactions between CHRM1 and its ligands. The CHRM1-CHO Calcium Flux Assay is a homogeneous fluorescence-based assay for detecting the intracellular calcium level using FDSS kinetic plate reader system.
CHRM1-CHO cells were dispensed at 1000 cells/3uL/well in 1536-well black-clear bottom plates using a Multidrop Dispenser. After the assay plates were incubated at a 37 C/5% CO2 incubator for 18 h, 3 uL of Dye Loading Buffer was transferred to the assay plate by a Flying Reagent Dispenser. The assay plates were incubated at 37 C for 1h. For agonist mode, 23 nL of compounds dissolved in DMSO, positive controls or DMSO only was transferred to the assay plate by a pin tool. […] Each test compound was measured at 15 concentrations in three independent runs.
On the technique in general: qHTS replaces the single test concentration by a dilution series.
Consider `CCCCC(CC)COC(C)=O` (stereo not given), for which the Potency entry is “inactive”.
Under `O=C(Nc1ccc([N+](=O)[O-])cc1)Nc1ccc([N+](=O)[O-])cc1` (tested in a mixture with another compound) stands “inactive”.
Under `Cc1cnccn1` stands “inactive”; under `CCCCC(CC)COCCO` (stereo not given), “inactive”; under `CC(O)CNCC(C)O` (stereo not given), “inactive”.
Under `c1ccc2ncccc2c1` stands “inactive”; under `CC(C)c1cc2c(cc1S(=O)(=O)O)[C@@]1(C)CCC[C@@](C)(C(=O)O)[C@@H]1CC2`, “inactive”.
For `CN1Cc2c(N)cccc2C(c2ccccc2)C1` (stereo not given), the Potency entry is “inactive”.
Regarding `CS(=O)(=O)O`, the Potency result was “inactive”.
The same measure for `CCCCCCCCCCCC(=O)OCC(C)OC(=O)CCCCC(=O)O` (stereo not given): “inactive”.
Under `CCC(C)C1CCCCC1=O` (stereo not given) stands “inactive”; under `O=C(/N=N/C(=O)OCc1ccccc1)OCc1ccccc1`, “inactive”; under `N#Cc1cc(NC(=O)C(=O)O)c(Cl)c(NC(=O)C(=O)O)c1`, “inactive”.
The same measure for `CCN(CC#N)c1cccc(C)c1`: “inactive”; for `CC(C)(C)c1ccc(O)c(O)c1`: “inactive”; for `C=CCCC=C`: “inactive”.
`C/C(=C(\CCO)SS/C(CCO)=C(\C)N(C=O)Cc1cnc(C)nc1N)N(C=O)Cc1cnc(C)nc1N`: the Potency result was “inactive”.
Under `O=C1CC(c2ccc(Cl)cc2)CC(=O)N1` stands “inactive”.
With `c1ccc2c(c1)CCc1ccccc1N2`, the Potency result is “inactive”.
As to `CCCCCCCCS(=O)(=O)Cl`, the Potency result is “inactive”.
Under `NCc1cccc(CN)c1` stands “inactive”; under `CCc1c(Br)c(Br)c(Br)c(Br)c1Br`, “inactive”; under `C=CCCCCCCCCC(=O)OCCCC`, “inactive”.
The same measure for `COc1cc2c(Nc3ccc(Br)cc3F)ncnc2cc1OCC1CCN(C)CC1`: “inactive”; for `Cc1cccc2c1ccc1ccccc12`: “inactive”; for `Cl/C(=C\n1cncn1)c1ccc(Cl)cc1Cl`: “inactive”.
As for `CC(=O)Nc1ncc([N+](=O)[O-])s1`, the Potency entry is “inactive”.
Take `CC(=O)OC/C=C(\C)CC/C=C(\C)CCC=C(C)C`: the Potency entry is “inactive”.
The same measure for `CCO[Si](C)(OCC)OCC`: “inactive”; for `Cc1cccnc1`: “inactive”.
Regarding `FC(F)(F)/C(=N\OCC1OCCO1)c1ccc(Cl)cc1`, the Potency entry is “inactive”.
As for `C1=COCCC1`, the Potency entry was “inactive”.
The same measure for `Cc1nc(-c2ccc3c(c2)CCN(CCC2CCC(NC(=O)/C=C/c4ccc(F)cc4)CC2)CC3)no1` (stereo not given): “inactive”; for `CC(C=O)c1ccccc1` (stereo not given): “inactive”.
Consider `CCNc1cc(O)ccc1C`, for which the Potency result was “inactive”.
Consider `CN(C)c1ccc(Cc2ccc(N(C)C)cc2)cc1`, for which the Potency entry was “inactive”.
The same measure for `CO[Si](CCCNCCNCCN)(OC)OC`: “inactive”.
The same measure for `O[C@@H]([C@H](O)[C@H](O)CBr)[C@H](O)CBr`: “inactive”.
The same measure for `Nc1ccc(S(=O)(=O)Nc2ccc(Cl)nn2)cc1`: “inactive”; for `CCCCCC(=O)O[C@]1(C(C)=O)CC[C@H]2[C@@H]3CCC4=CC(=O)CC[C@]4(C)[C@H]3CC[C@@]21C`: “inactive”.

The values are drawn from PubChem BioAssay (Tox21).
